Screening results deposited in PubChem by Center for Chemical Genomics, University of Michigan.
An excerpt weighted towards active compounds, which were near 0.9% of everything screened.
CDC25B CDK2 inh = human CDC25B-CDK2/CyclinA binding inhibition; AID 1259370; z-score (test concentration not listed); P30305+P24941; HTRF CDC25B-CDK2/CyclinA binding, anti-His/anti-Flag; hits give high values; 94,000 tested, 0.72% active; in the data active = z-score above about 3.2
TAR Tat displ = HIV-1 TAR-Tat binding disruption | HIV-1 TAR RNA, Tat peptide displacement FRET; hits give high values | z-score (test concentration not listed) | 100,000 tested, 0.6% active | AID 1259389; active = z-score of 3 or more in at least 2 runs
* marks the source's active call; other numbers are inactive results; . = not tested or not shown; ! = a repeat was not active.

SMILES | CDC25B CDK2 inh | TAR Tat displ
N#CC1=C2SCN(c3ccccc3)CN2C(=O)CC1c1ccc(Br)cc1 (centres undefined) | 4* | -4.1
Cc1cccc(N2CSC3=C(C#N)C(c4ccccc4)CC(=O)N3C2)c1 (centres undefined) | 5.2* | -1.1
O=c1[nH]c(SCc2c(F)cccc2Cl)nc2c1CCC2 | -1.9 | 8.6*
O=c1cc2cc(O)[nH]c(=O)c2c(O)[nH]1 | 19* | .
O=c1cc(CSc2nnc(-c3ccc(Cl)cc3)o2)nc2sc(C3CC3)nn12 | -2.2 | 14*
CCc1nn2c(=O)cc(CSc3nc(-c4ccccc4F)nc4cc(=O)[nH]n34)nc2s1 | . | 0.32
CCn1ccc2cc(S(=O)(=O)N3CCCN(C(=O)NC4CCCCC4)CC3)ccc21 | . | 1.3
CCOC(=O)c1cccc(-n2nnc3c(sc4nc(C)cc(COC)c43)c2=O)c1 | -1.9 | 2.6
Cc1[nH]c(C)c(S(=O)(=O)NC(C)(C)C)c1C(=O)N1CCCC1 | . | -0.16
Cc1cc(C)cc(S(=O)(=O)NCCn2nc(-c3ccc(F)cc3)ccc2=O)c1 | . | 0.42
COc1cc2[nH]c3c(=O)n(CCN4CCCCC4C)cnc3c2cc1OC (centres undefined) | -1.1 | 6.4*
O=C1CC(c2ccc(-c3ccccc3)cc2)c2cc3c(cc2N1)OCCO3 (centres undefined) | 0.36 | 1.2
Cc1nc2sccn2c(=O)c1NC(=O)c1ccco1 | . | 1.4
O=C(Cn1cnc2nc3c(cc2c1=O)CCCC3)NCc1ccc2c(c1)OCO2 | . | 1.3
Cc1c(C(=O)O)sc2ncnc(NC(C)C)c12 | . | 0.33
O=C(Nc1c(C(=O)N2CCN(c3ccccc3)CC2)oc2ccccc12)c1cc(-c2cccs2)on1 | -1.1 | 1.1
CCOc1ccc(C2/C(=C(/O)c3ccc(C)cc3)C(=O)C(=O)N2c2cccnc2)cc1 (centres undefined) | 0.11 | -0.47
CCCCOC(=O)c1c(N)n(-c2ccccc2OC)c2nc3ccccc3nc12 | 1.6 | .
CCOC(=O)c1c(C)oc2c1c(CN1CCCC(C(=O)OCC)C1)c(O)c1ccccc12 (centres undefined) | -0.68 | .
CC(C)N1C(=O)C(O)(CC(=O)c2ccccc2)c2ccccc21 (centres undefined) | 0.13 | 0.83
O=C(Oc1ccc(-c2noc(-c3ccc(OC(=O)c4ccncc4)cc3)n2)cc1)c1ccncc1 | . | -2.1
CN(C)CCCNc1cc(N2CCCCC2)c2noc3c2c1C(=O)c1ccccc1-3 | 0.05 | 1.7
Cc1ccc(S(=O)(=O)Nc2cc(S(=O)(=O)c3ccc(C)cc3)c(O)c3cccnc23)cc1 | 0.77 | 1.5
Cc1ccc(CNC(=O)CC(C)CC2=NS(=O)(=O)c3ccccc3N2)o1 (centres undefined) | . | 0.5
COCCNC(=O)Nc1ccc2nc3c4ccccc4c4ccccc4c3nc2c1 | 20* | .
SMILES | CDC25B CDK2 inh | TAR Tat displ
O=C(Cc1cccc2ccccc12)Nc1ccc2nc(SCC(=O)N3CCCC3)sc2c1 | -3.3 | .
CCCOc1ccc(C2C3=C(CC(C)(C)CC3=O)NC3=C2C(=O)CC(C)(C)C3)cc1 | 16* | 0.94
O=C(O)CCSc1cccc2cccc(C(=O)O)c12 | 11* | .
COc1ccc(-c2nnc3[nH]c(=O)n(C)c(=O)c3n2)cc1OC | -2.7 | 8.2*
COc1ccc(Br)cc1C1CC(=O)N2CN(Cc3ccco3)CSC2=C1C#N (centres undefined) | -0.21 | -1.3
CCOc1ccc(-c2csc(-c3cc4c([nH]c3=O)CC(c3ccco3)CC4=O)n2)cc1 (centres undefined) | 19* | -5.3
CN(C)CCCNc1cc(N2CCCC2)c2noc3c2c1C(=O)c1ccccc1-3 | 1.9 | 8.8*
CCN1CCN(C(=O)c2c(C)oc3ncnc(N4CCCCC4)c23)CC1 | . | -0.83
CCNc1cc(N(C)CCO)c2noc3c2c1C(=O)c1ccccc1-3 | -0.52 | -0.08
CC1=C(C#N)C(=O)NC(=O)/C1=C\c1ccc(-c2ccccc2)o1 | -5.6 | .
O=c1c(O)c(-c2cc(O)c(O)c(O)c2)oc2cc(O)cc(O)c12 | -0.86 | 38*
Cc1ccc(N2C(=O)c3cccnc3C2Nc2ccc(Br)c(C)c2)cc1 (centres undefined) | -3 | 1.2
CCOc1ccc(Nc2ncnc3sc(C(=O)O)c(C)c23)cc1 | . | 4.7*
Cn1nc(C(=O)Nc2ccc(Cl)cc2)c2c1-c1ccccc1OC2 | -0.85 | 0.61
COc1ccc(S(=O)(=O)c2c(C(=O)c3ccc(C)cc3)cnc3cc4c(cc23)OCO4)cc1 | 0.07 | -0.24
CCOC(=O)c1c(C)[nH]c(C)c1S(=O)(=O)N1CCCC(C(=O)Nc2nccs2)C1 (centres undefined) | . | -1.2
CCN(CC)CCOc1ccc2c(c1)C(=O)c1cc(OCCN(CC)CC)ccc1-2 | . | 0.27
CS(=O)(=O)CC[C@@H](C(=O)NC1CCCCC1)N1Cc2ccccc2C1=O | -0.85 | 0.21
COc1ccc2ccccc2c1C1CC(=O)N2CN(Cc3ccccc3)CSC2=C1C#N (centres undefined) | 5.4* | 1.6
COc1ccc(C2=NN3C(C2)c2cc(Br)ccc2OC3c2ccncc2)cc1 (centres undefined) | 0 | -1.8
COc1ccccc1N1CSC2=C(C#N)C(c3ccc(SC)cc3)CC(=O)N2C1 (centres undefined) | 4.6* | -1.4
CCOC(=O)c1cccc(NS(=O)(=O)c2cc(Cl)ccc2Cl)c1 | 1.6 | .
CCOC(=O)c1c(C)[nH]c(C)c1S(=O)(=O)N1CCC(C(=O)NC(C)CC)CC1 (centres undefined) | . | -0.43
CCOC(=O)c1nc(N)c(=O)n(-c2ccc(C)cc2)n1 | -7.1 | .
Cc1ccc(Nc2nc(-c3ccc(O)c(O)c3)cs2)nc1 | -1.1 | 16*
SMILES | CDC25B CDK2 inh | TAR Tat displ
O=C(Nc1ccc2c(c1)OCCO2)C1CCN(S(=O)(=O)c2ccc3[nH]c(=O)ccc3c2)CC1 | . | 1.2
O=C(CSc1n[nH]c(-c2ccco2)n1)c1c[nH]c2ccccc12 | -1.5 | 2.5
N#Cc1nc(/C=C/c2cccs2)oc1N1CCC(Cc2ccccc2)CC1 | 0 | -1.1
CCCCN1COc2c(cc(Cl)c3cccnc23)C1 | 17* | 2.1
Cn1c(=O)c2c(-c3ccc(Br)cc3)n(-c3ccc4c(c3)nc(CO)n4C)cc2n(C)c1=O | 15* | 1.7
Cc1sc2ncnc(NCc3ccc4c(c3)OCO4)c2c1C | -2 | 0.1
COc1ccc(-c2nc(-c3cccs3)c(-c3cccs3)[nH]2)cc1O | 18* | 1.2
O=C(O)Cn1c(=O)[nH]c2cc3c(cc2c1=O)OCO3 | -0.96 | 3.6
Cn1c(=O)c2c(-c3ccccc3Br)n(-c3ccccc3)cc2n(C)c1=O | -0.69 | 0.54
N#Cc1nc(/C=C/c2cccs2)oc1N1CCNCC1 | 9.3* | -1.5
COC(=O)c1cc(=O)c(O)c2c(O)c(O)ccc2c1 | . | 25*
CC(=O)C(C(C)=O)C1=C([N+](=O)[O-])C(=O)C(=O)c2ccccc21 | 3.5* | .
Cc1nc(N)sc1-c1csc(Nc2ccccn2)n1 | 18* | .
CCC1CCCCN1S(=O)(=O)c1ccc2[nH]c(=O)ccc2c1 (centres undefined) | . | 6.5*
O=C1CSC(c2ccc(F)cc2)N1c1ccccc1 (centres undefined) | -1.7 | 1.4
O=S(=O)(NCc1ccc(-c2csnn2)cc1)c1cc(C(F)(F)F)cc(C(F)(F)F)c1 | -0.91 | .
COc1cccc2c1c(NC(=O)c1cc(C)oc1C)nn2C | -1.1 | .
O=S(=O)(c1ccc2[nH]c3c(c2c1)CCCC3)N1CCCCC1 | . | -0.42
Cc1c(C(=O)N2CCCC2)oc2ccc3c(c12)C(O)CC1(CCCCC1)O3 (centres undefined) | . | 1.2
O=C(NCc1cccnc1)c1c2c(nc3ccccc13)C(=O)N(C1CCCCC1)C2 | . | 0.46
O=C(O)c1cccc2cccc(C(=O)O)c12 | -1.3 | .
CCOC(=O)c1ncn(-c2ccccc2)n1 | -1.9 | 0.55
COc1ccccc1Nc1nc(-c2cc3c(ccc4ccccc43)oc2=O)cs1 | -1 | .
O=c1c(O)c(-c2ccccc2)oc2cc(O)cc(O)c12 | . | 1.1
O=C(Nc1ccc2snnc2c1)NC1CCCCC1 | -2 | -0.4
O=c1ccc2cc(O)c(O)cc2o1 | . | 25*
Clc1cccc(-c2nnc3sc(-c4ccco4)nn23)c1 | -1.3 | 1.9
